Screens deposited in PubChem BioAssay by National Center for Advancing Translational Sciences (NCATS).
Sm TGR inh – S. mansoni TGR enzyme inhibition | purified TGR, DTNB reduction, TNB absorbance 405 nm | Potency, µM (series often up to 114 µM), for the others: at the highest dose activity change, negative = inhibition, hits mostly inhibitors | 3% of 360,000 active; note: potency is the fitted concentration of half-maximal effect; % is set by controls: 0 for no effect and ±100 for the full control effect; nearly all actives have a fitted effect of over 60% in size
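TGR 20 nM + NADPH 100 uM (dispensed conc.), cpd preinc 15 min RT; start with NADPH (500 uM addition) then DTNB (15 mM addition). Kinetic TNB absorbance, 405 nm filter. Four-parameter Hill fit across titration.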
Pf growth 96h – inhibits malaria parasite growth, 96 h. P. falciparum luciferase reporter growth, 96 h. Potency, µM (highest dose often 28.7 µM), inactives show top-dose activity change, negative = inhibition, most hits filed as inhibitors. 6.9% of 320,000 active. AID 504834; note: potency is the fitted concentration of half-maximal effect; % is set by controls: 0 for no effect and ±100 for the full control effect
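Parasite growth measured via integrated firefly luciferase reporter in P. falciparum. Infected erythrocytes at 2% hematocrit, 0.05% parasitemia final were treated 96 hours at 37 C under 5% CO2, and luminescence was read.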
Pf growth 48h – inhibits P. falciparum growth in the first generation, 48 h | 5.9% of 310,000 active | P. falciparum luciferase growth in erythrocytes, 48 h | Potency, µM (series often up to 28.7 µM), for inactives: top-dose activity change, negative = inhibition, usual class: inhibitors | AID 504832; note: potency is the fitted concentration of half-maximal effect; % is set by controls: 0 for no effect and ±100 for the full control effect
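Luciferase-expressing P. falciparum in infected erythrocytes (2% hematocrit, 0.1% parasitemia final) in RPMI 1640/0.5% Albumax were exposed to compound for 48 hours at 37 C, 5% CO2; growth read as luminescence.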
HCMV inh – inhibitors of human cytomegalovirus; 4.5% of 410,000 active; HFF cells, HCMV-luciferase reporter, 72 h; active compounds read low; AID 1259415; activity change, negative = inhibition, % at 57.5 µM; in the data active = activity change below about -60%; inconclusive = no clear call, values can overlap the other calls; inactive = above about -39%; note: % is set by controls: 0 for no effect and ±100 for the full control effect
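Cell-based, HFFs, 1000 cells/well, 16 h 37C; cpds in DMSO + HCMV-luc, MOI 1 PFU/cell; 72 h 37C; OneGlo luminescence after 5 min RT; norm. to buffer vs Salinomycin 10uM.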
HCV inhibitor – HCV inhibition | 3.4% of 340,000 active | Potency, µM (highest dose often 41.8 µM), without a hit: at the highest dose activity change, negative = inhibition, usual class: inhibitors | Huh7.5.1 HCVcc-Cre infection, luciferase reporter, 44 h; note: potency is the fitted concentration of half-maximal effect; % is set by controls: 0 for no effect and ±100 for the full control effect
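Antiviral activity was scored by luciferase reporter output from cells infected with HCVcc-Cre (~0.5 moi) in presence of compound, 44 h infection period, cells seeded 1,000/well 4 h prior.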
SARS PLP yeast – blocks SARS-CoV papain-like protease in a yeast assay; Potency, µM (doses to about 32.9 µM), for the others: at the top dose activity, positive = growth rescue, usual class: activators; 0.19% of 330,000 active; S. cerevisiae expressing SARS-CoV PLpro, growth rescue; calls by dose curve; note: potency is the fitted concentration of half-maximal effect; 0% is about no effect; nearly all actives have a fitted effect of over 55% in size
* marks the source's active call; other numbers are inactive results; ? = inconclusive; / = no result given; + = active, no number; [ ] = dose if it differs, or a comment. Only some compounds are listed: those with a hit (about 15% of all), similar ones and a draw of the others. Unless noted, calls come from the whole dose curve; as a rule, active = well fitted curve in the direction sought with a large enough effect; inconclusive = small, poorly fitted or top-dose-only effect, or another doubt; inactive = no such curve, though single readings can be large; an effect the other way counts as inactive or inconclusive.

SMILES	Sm TGR inh	Pf growth 96h	Pf growth 48h	HCMV inh	HCV inhibitor	SARS PLP yeast
CCOC(=O)c1cnc(SC)nc1Oc1cccc(NC(=O)c2cccc(Cl)c2Cl)c1	5%	-12%	7%	-16	9%	6%
Cc1ccc(S(=O)(=O)NCCCCCC(=O)Nc2nccs2)cc1	-3%	5%	13µM*	-11	-13%	6%
COc1ccc(Oc2cn[nH]c2-c2ccc(O)cc2O)cc1	-16%	?	?	-33	-28%	-2%
C(=C\n1nnc2ccccc21)/c1ccc[nH]1	25µM*	40%	-1%	-8	18%	-3%
Cc1cccc(OCC(=O)Nc2ccc3c(c2)nc(CCN2CCN(c4ccccn4)CC2)n3C)c1	-6%	?	?	+	6.3µM*	-4%
CCN(CC(=O)NCc1ccc(Cl)cc1)C(=O)C1CCN(S(=O)(=O)c2ccc(OC)c(OC)c2)CC1	-6%	0%	-4%	-30	10%	-2%
COc1ccc(OC)c(NC(=O)C(C)OC(=O)c2cc3ccccc3[nH]2)c1 (stereo unspecified)	/	/	/	-3	11µM*	/
Cc1ccccc1C(=O)N1CC(=O)Nc2ccc(F)cc2C1c1ccccc1 (stereo unspecified)	10%	9%	?	24	-11%	2%
CC(/C=C1\SC(=S)N(CCC(=O)Nc2ccc(O)cc2)C1=O)=C\c1ccccc1	-12%	-3%	?	?	7.9µM*	-1%
CCOC(=O)c1c(NC(=O)c2nn(CC)cc2Br)c(C#N)nn1-c1ccccc1	3%	-25%	13µM*	-21	11µM*	5%
CCCn1c(SCc2nc(-c3ccccc3C)no2)nnc1-c1ccc(Cl)cc1	0%	/	/	-9	/	/
COc1ccccc1Oc1ccc(NC(=O)c2ccccc2C)cc1	0%	?	-22%[1.15 µM]	-5	?	-1%
S=c1[nH]nc(SCc2ccccc2)c2[nH]cnc12	/	/	/	-22	-4%	/
O=c1c(-c2cc(-c3ccccc3)nc3c2COc2ccc(Cl)cc2-3)coc2ccc(F)cc12	-2%	/	/	17	/	/
Cc1cccc(Oc2ccc(NC(=O)C3=CC=CN4CCS(=O)(=O)N=C34)cc2)c1	-23%	12µM*	?	-21	10%	1%
COc1ccc2[nH]c3c(NCCC4=CCCCC4)ncnc3c2c1	-6%	3.7µM*	3%	-89*	2.8µM*	1%
CC(C)Nc1nc(NCCOc2ccccc2)c2sccc2n1	/	/	/	-14	/	/
Cc1cc(C)n(-c2cc(N3CCN(C(=O)c4cccc(Br)c4)CC3)ccc2[N+](=O)[O-])n1	-1%	9.3µM*	?	-27	?	0%
Cc1ccc(N(C(=O)CCC(=O)Nc2nccs2)C(C(=O)NC(C)(C)C)c2ccc(O)cc2)cc1 (stereo unspecified)	/	8.3µM*	?	?	-15%	0%
O=C(N/N=C/c1ccccc1Cl)c1ccncc1	-16%	3%	14%	16	14%	-3%
Cc1ccc(CCNC(=O)C2CCC(=O)N(Cc3ccccc3F)C2)o1 (stereo unspecified)	45µM*	7%	?	16	?	-1%
Cc1cc(Cl)ccc1NC(=S)NCc1ccco1	-27%	3%	8%	-61*	-17%	20%
S=C(Nc1ccccn1)Nc1ccccc1Cl	?	-24%	-2%	-83*	?	1%
C#CCNC(=O)C1=C[C@H](c2ccc(C(F)(F)F)cc2)C[C@H](OCCCCO)O1	13µM*	?	?	2	?	-3%
COc1ccc(-n2c(CN3CCN(c4ccccc4)CC3)nc3ccc([N+](=O)[O-])cc3c2=O)c(OC)c1	?	-14%	/	-79*	-25%	-2%
SMILES	Sm TGR inh	Pf growth 96h	Pf growth 48h	HCMV inh	HCV inhibitor	SARS PLP yeast
CCOc1cc2c3c(c1)C1(C(=O)N3C(C)(C)C=C2C)C(C#N)=C(N)Oc2cc(O)ccc21 (stereo unspecified)	-25%	/	4.7µM*	24	?	-3%
O=C(C1CCC(=O)N(C2CCCC2)C1)N1CCC(Oc2ccccc2Cl)CC1 (stereo unspecified)	5%	10%	-21%	-36	?	5%
COc1ccc(-c2nc3n(n2)C(=O)CC(c2ccco2)S3)cc1 (stereo unspecified)	18µM*	16%	1%	/	14%	-10%
Cn1cnnc1SCC(=O)c1ccc(OC(F)F)cc1	-14%	-4%	/	-78*	8%	-14%
CC1CCN(C2=C(NS(=O)(=O)c3ccc(Br)cc3)C(=O)c3ccccc3C2=O)CC1	-14%	?	?	0	5%	-17%
O=C(Nc1ccc2[nH]ccc2c1)c1cccs1	9%	424%	152%	59	-1%	-1%
Cc1ccc(-c2noc(CNC(=O)COc3cc(C)c(Br)c(C)c3)n2)cc1	10%	/	/	-30	/	/
CCc1cc(=O)oc2c3c(cc(OCC(=O)NC4CC4)c12)OC(C)(C)CC3	5%	4.1µM*	?	-10	0.79µM*	-1%
O=S(=O)(c1ccccc1)N1N=C(c2ccc(Br)cc2)CC1c1ccco1 (stereo unspecified)	56µM*	?	?	-60*	?	-2%
COc1ccccc1C(O)c1ncc(-c2cccc3ccccc23)[nH]1 (stereo unspecified)	/	/	/	61	/	/
Cc1ccc(CC(=O)NCCN2CCOCC2)cc1	10%	?	3%	2	9%	-7%
COc1ccc(-n2c3c(c(=O)[nH]c2=O)C(NC(=O)c2ccncc2)(C(F)(F)F)C(=O)N3)cc1 (stereo unspecified)	6%	-7%	12%	-38	2%	6%
CN(C)S(=O)(=O)c1ccc2c(c1)N(CC(=O)NCc1cccc(Br)c1)C(=O)CS2	14%	/	/	3	/	/
Cc1ccccc1Nc1c(-c2ccco2)nc2c(C)cccn12	?	/	/	-36	/	/
COc1cc(/C=N/N=C2\CC3CCC2(C)C3(C)C)ccc1O (stereo unspecified)	-2%	?	-21%	-9	-5%	/
Cc1ccc(C(=O)C[n+]2ccccc2)cc1	1%	16%	44%	-32	26%	-1%
CCN1C(=O)C(CC(=O)Nc2ccccc2)S/C1=N\c1ccccn1 (stereo unspecified)	0%	22%	43%	?	-15%	0%
COCCNC(=O)C(=O)Nc1ccc2nc3n(c(=O)c2c1)CCCCC3	10%	/	/	24	/	/
COC(=O)/C=C/c1ccccc1S(=O)(=O)N(Cc1ccccc1)Cc1ccco1	18µM*	?	?	-9	?	-1%
